Assay results: ChEMBL document CHEMBL3988442, “University of Dundee, Small-Polar-MMV Screening Library” (2021)
For some of these results: Entries with a potency or affinity are not part of this list.

What was measured:
Design in all cases: scale not given: direction of the effect not stated beside the values
[1] = target: Protein translocase subunit SecA (Escherichia coli (strain K12)) (UniProt P10408); test: Assay to Identify E. coli SecA ATPase Inhibitors; type: functional; conditions: 30 µM
[2] = target: T1, Ubiquitin-activating enzyme e1, putative (Leishmania donovani (strain BPK282A1)) (UniProt E9BSI1); test: Leishmania donovani Ubiquitin Activating Enzyme (LdE1); type: functional; conditions: 30 µM
T1 sequence (whole entry): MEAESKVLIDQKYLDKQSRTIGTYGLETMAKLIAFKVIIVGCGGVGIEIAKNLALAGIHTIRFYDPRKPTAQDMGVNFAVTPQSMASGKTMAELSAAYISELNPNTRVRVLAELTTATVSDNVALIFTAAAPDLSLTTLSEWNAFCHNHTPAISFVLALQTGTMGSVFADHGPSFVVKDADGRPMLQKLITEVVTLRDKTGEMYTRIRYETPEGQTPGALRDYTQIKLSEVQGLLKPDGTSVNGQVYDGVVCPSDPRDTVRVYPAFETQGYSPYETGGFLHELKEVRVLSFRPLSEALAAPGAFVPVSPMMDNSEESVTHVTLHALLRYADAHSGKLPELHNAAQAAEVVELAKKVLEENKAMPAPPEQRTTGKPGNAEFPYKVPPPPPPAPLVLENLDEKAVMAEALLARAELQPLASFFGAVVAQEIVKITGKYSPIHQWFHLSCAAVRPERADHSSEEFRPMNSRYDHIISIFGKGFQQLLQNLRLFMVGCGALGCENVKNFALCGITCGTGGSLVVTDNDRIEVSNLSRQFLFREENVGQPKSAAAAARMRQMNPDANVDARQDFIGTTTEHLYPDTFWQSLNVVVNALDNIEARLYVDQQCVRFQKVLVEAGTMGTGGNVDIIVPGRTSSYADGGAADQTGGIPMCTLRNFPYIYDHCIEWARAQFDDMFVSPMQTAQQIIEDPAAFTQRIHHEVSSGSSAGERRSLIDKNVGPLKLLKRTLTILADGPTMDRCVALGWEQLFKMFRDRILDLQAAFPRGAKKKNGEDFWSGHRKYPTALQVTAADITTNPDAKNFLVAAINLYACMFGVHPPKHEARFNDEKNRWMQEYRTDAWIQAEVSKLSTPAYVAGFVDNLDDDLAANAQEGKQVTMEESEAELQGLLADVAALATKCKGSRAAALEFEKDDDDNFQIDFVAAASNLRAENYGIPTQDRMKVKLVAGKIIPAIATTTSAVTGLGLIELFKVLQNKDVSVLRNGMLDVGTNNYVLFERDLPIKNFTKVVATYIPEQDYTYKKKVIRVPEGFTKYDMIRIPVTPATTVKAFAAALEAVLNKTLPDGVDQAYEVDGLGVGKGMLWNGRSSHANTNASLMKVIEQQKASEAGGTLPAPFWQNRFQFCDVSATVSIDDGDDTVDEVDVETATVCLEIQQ

[3] = target: AMP-activated protein kinase, AMPK (Homo sapiens) (UniProt P54646+O43741+P54619+Q9UGJ0+Q9Y478+Q13131+Q9UGI9); test: AMP-dependent Kinase enzyme assay. An in vitro enzyme assay that detects ADP turnover that is directly proportional to AMPK activity. This uses naive AMPK that is activated during the assay with MK-8722; type: functional; conditions: 30 µM
[4] = target: Sialic acid-binding Ig-like lectin 9 (Homo sapiens) (UniProt Q9Y336); test: Hs-Siglec9 ALPHAscreen SOP 20170721; conditions: 10 µM
Chain of Sialic acid-binding Ig-like lectin 9 (Homo sapiens) (Q9Y336 whole entry): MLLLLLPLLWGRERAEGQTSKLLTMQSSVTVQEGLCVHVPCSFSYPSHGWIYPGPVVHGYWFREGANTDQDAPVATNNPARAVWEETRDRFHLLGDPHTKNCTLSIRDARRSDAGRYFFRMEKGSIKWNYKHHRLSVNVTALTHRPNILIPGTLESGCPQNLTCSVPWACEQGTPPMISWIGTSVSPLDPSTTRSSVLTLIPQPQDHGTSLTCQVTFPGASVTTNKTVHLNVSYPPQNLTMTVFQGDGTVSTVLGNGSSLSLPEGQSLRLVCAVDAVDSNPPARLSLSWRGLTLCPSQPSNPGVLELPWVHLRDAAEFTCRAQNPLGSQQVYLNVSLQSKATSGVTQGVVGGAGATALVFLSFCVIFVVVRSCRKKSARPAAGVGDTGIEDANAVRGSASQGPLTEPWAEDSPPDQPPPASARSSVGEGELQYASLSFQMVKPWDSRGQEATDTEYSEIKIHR

Trypanosoma cruzi = test: Trypanosoma cruzi phosphomannomutase and mannose-1-phosphate guanylyltransferase assay; type: functional; conditions: 10 µM
[5] = target: T2, Arginase-2, mitochondrial (Homo sapiens) (UniProt P78540); test: in vitro enzyme assay to detect the production of urea directly proportional to the activity of Arginase II; type: functional; conditions: 33.3 µM; also: in the data most compounds retested in dose-response had high values
T2 sequence (whole entry): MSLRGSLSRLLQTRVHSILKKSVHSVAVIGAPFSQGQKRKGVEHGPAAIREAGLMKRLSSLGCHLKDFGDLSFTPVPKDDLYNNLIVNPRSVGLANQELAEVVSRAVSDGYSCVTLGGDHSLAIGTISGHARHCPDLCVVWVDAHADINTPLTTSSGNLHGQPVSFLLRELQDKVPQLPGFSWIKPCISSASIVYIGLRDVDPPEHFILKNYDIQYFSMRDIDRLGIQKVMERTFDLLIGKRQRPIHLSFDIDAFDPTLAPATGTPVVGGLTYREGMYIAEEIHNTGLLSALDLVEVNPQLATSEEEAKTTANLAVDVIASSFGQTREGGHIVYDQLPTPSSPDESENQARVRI

[6] = target: T3, Proteasome subunit beta (Trypanosoma cruzi) (UniProt O96673); test: Trypanosoma cruzi proteasome chymotrypsin-like activity (TcProtChymo) assay.; also: in the data most compounds retested in dose-response had high values; type: functional; conditions: 9.37 µM
T3 sequence (whole entry): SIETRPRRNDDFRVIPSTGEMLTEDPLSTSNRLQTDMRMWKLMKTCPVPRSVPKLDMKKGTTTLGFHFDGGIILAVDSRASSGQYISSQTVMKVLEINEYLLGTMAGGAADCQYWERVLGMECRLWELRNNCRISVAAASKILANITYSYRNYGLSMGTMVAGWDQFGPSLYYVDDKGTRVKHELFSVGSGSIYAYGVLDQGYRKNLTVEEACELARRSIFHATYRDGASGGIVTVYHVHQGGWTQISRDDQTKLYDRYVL

Homo sapiens = organism: Homo sapiens; test: To identify inhibition of the IFN signalling (Jak-Stat) pathway via expression of an eGFP reporter gene under the control of an IFN-stimulated response element (ISRE) containing MxA promoter.; type: functional; conditions: 30 µM
[7] = target: T4, Tyrosyl-tRNA synthetase, putative (Trypanosoma cruzi (strain CL Brener)) (UniProt Q4DSP6); test: Trypanosoma cruzi tyrosyl tRNA synthetase (TcYRS) _High Tyrosine SOP; type: functional; conditions: 30 µM; also: in the data most compounds retested in dose-response had high values
T4 sequence (whole entry): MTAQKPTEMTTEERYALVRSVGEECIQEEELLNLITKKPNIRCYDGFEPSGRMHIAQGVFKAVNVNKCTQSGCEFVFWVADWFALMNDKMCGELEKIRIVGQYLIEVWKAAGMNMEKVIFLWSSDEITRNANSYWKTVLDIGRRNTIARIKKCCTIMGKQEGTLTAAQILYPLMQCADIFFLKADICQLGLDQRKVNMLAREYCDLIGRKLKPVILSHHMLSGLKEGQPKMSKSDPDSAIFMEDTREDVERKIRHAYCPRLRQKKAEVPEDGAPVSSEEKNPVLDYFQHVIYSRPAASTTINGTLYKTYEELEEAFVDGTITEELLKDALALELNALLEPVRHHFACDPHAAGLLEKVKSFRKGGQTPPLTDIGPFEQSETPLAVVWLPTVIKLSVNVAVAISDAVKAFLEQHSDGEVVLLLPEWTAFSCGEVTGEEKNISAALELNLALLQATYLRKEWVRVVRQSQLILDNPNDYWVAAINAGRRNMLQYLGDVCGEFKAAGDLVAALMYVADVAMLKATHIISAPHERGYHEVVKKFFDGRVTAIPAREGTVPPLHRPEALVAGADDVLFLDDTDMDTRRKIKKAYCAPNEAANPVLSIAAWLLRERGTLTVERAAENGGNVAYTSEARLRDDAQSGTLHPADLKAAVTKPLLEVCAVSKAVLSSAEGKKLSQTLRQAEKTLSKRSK

[8] = target: T4, Tyrosyl-tRNA synthetase, putative (Trypanosoma cruzi (strain CL Brener)); test: Trypanosoma cruzi tyrosyl tRNA synthetase (TcYRS) SOP; type: functional; conditions: 30 µM
[9] = target: Chromo domain-containing protein 1 (Saccharomyces cerevisiae (strain ATCC 204508 / S288c) (Baker's yeast)) (UniProt P32657); test: ScCHD-1 Enzyme Inhibition Assay; type: functional; conditions: 30 µM; also: in the data most compounds retested in dose-response had high values
Chain of Chromo domain-containing protein 1 (Saccharomyces cerevisiae (strain ATCC 204508 / S288c) (Baker's yeast)) (P32657 whole entry, the tested form may be a part): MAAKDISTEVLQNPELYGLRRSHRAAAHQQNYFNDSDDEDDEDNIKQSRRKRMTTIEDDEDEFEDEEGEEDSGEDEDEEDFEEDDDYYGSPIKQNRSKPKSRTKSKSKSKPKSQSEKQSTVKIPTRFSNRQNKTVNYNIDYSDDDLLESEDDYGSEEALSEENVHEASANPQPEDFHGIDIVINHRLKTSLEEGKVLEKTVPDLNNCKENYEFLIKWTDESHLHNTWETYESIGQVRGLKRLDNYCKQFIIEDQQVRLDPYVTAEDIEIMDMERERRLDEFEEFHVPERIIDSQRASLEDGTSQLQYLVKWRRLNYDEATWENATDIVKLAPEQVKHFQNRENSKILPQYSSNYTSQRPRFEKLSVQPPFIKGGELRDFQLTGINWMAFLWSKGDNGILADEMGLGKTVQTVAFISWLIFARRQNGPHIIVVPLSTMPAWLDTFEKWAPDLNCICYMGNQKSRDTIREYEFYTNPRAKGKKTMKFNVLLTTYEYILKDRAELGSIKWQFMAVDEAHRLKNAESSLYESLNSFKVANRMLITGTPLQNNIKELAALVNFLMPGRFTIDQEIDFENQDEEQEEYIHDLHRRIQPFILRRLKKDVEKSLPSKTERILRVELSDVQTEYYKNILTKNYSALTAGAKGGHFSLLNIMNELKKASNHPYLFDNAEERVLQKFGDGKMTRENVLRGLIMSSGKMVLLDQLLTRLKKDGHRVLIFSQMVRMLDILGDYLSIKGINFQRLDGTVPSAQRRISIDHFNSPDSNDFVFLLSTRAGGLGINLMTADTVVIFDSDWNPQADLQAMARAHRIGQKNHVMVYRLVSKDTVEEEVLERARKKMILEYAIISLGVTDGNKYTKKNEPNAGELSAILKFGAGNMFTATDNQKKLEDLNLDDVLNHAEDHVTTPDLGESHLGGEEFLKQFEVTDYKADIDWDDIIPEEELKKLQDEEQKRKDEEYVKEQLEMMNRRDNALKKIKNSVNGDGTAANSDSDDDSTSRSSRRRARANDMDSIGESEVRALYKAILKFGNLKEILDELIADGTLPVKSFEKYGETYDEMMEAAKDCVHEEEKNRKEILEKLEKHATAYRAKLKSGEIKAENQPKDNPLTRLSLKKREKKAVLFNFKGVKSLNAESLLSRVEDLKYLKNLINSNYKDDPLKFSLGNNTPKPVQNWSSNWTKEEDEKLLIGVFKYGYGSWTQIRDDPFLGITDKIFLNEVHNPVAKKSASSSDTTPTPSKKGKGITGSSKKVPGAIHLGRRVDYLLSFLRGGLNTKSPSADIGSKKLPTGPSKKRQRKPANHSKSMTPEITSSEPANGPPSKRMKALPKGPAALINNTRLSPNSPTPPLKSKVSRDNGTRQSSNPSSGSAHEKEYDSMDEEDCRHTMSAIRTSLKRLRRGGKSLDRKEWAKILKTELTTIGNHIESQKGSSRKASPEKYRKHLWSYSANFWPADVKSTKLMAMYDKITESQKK

Chain of Protein translocase subunit SecA (Escherichia coli (strain K12)) (P10408 whole entry): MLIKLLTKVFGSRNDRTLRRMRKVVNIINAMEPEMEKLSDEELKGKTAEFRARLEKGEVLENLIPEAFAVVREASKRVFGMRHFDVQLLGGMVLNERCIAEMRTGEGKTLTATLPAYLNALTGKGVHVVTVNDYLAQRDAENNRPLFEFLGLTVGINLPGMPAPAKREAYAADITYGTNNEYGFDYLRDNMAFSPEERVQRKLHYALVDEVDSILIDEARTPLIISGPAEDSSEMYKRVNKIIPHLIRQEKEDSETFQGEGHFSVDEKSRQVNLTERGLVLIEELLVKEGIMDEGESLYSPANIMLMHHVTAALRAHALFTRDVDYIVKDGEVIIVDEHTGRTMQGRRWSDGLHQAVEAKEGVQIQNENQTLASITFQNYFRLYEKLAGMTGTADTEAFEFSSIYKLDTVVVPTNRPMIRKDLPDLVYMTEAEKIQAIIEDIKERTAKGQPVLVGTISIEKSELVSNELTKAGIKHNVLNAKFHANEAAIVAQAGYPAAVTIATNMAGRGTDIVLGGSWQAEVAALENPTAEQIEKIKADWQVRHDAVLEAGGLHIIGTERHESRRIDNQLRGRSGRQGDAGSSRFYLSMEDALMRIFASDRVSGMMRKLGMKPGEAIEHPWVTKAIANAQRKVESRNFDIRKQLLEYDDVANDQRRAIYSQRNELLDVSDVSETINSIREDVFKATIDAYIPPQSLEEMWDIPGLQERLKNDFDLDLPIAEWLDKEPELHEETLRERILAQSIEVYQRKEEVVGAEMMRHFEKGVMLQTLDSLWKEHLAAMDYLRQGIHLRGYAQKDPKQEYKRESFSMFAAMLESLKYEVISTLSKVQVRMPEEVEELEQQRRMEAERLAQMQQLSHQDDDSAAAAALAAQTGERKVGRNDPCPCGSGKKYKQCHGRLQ

SMILES	Percent Effect [1]	Percent Effect [2]	Percent Effect [3]	Percent Effect [4]	Percent Effect (Trypanosoma cruzi)	Percent Effect [5]	Percent Effect [6]	Percent Effect (Homo sapiens)	Percent Effect [7]	Percent Effect [8]	Percent Effect [9]
CC(C)c1ncc2c(n1)CN(Cc1cccc(C#N)c1)CC2	-3.01%	0%	-28.8%	8.37%	4.89%	3.06%	5.01%	-9.04%	5.39%	4.88%	2.88%
CC(NC(=O)NCCCn1cccn1)c1ccc2c(c1)NC(=O)CO2 (stereo not given)	-6.96%	25.3%	-6.75%	-5.5%	10.1%	-3.42%	10.2%	15.4%	8.37%	29.1%	-10.1%
NCc1cnn(-c2ccccc2C(=O)NCCCn2ccnc2)c1	-3.74%	6.76%	9.61%	-1.25%	-3.16%	-1.16%	0.312%	4.01%	7.53%	11.7%	-2.44%
COc1ccc(NC(=O)N2CCN(c3ncccn3)CC2)cn1	-0.45%	8.22%	2.23%	-2.77%	-3.53%	3.64%	7.63%	11.7%	4.3%	10%	-3.82%
O=C([C@@H]1C[C@H]2[C@H](CCN2Cc2nccs2)O1)N1CCOCC1	-0.787%	8.11%	1.14%	-3.79%	-2.15%	0.833%	19%	11.3%	10.9%	13.4%	8.93%
O=C(Cc1ccccc1F)N1C[C@@H]2COC[C@]2(COc2cccnc2)C1	-2.71%	8.11%	2.48%	0.934%	-1.66%	10.5%	17.5%	-1.09%	3.24%	12.8%	-2.39%
Cn1cc(N2CC3(CCN(S(=O)(=O)C4CC4)C3)CC2=O)cn1 (stereo not given)	-2.73%	18.7%	-7.51%	-0.00481%	3.09%	-11.3%	10.6%	-1.37%	7.29%	27.5%	-13.5%
CC(C)CC1SCC(=O)Nc2c1cnn2C(C)C (stereo not given)	-3.15%	22.7%	1.11%	2.31%	4.71%	-4.05%	16.3%	5.92%	7.41%	20.5%	-5.98%
O=C(NCC1CC1)[C@@H]1CCO[C@@H]2CCN(Cc3ccco3)C[C@H]21	-1.9%	-2.67%	1.99%	-4.47%	-2.9%	-55.7%	-1.2%	5.41%	-3.12%	-10%	-0.123%
COc1ccc(C(=O)N2CCCC2c2ccco2)cc1OC (stereo not given)	2.38%	2.6%	-1.48%	-11.9%	-4.24%	-1.94%	14.8%	9.23%	3.17%	8.97%	-10.7%
Cc1cc(CN2CCN(C(=O)c3sccc3C(C)C)CC2)no1	-1.68%	2.6%	4.01%	0.935%	4.41%	4.84%	1.86%	5.54%	2.86%	7.06%	-3.8%
Cc1c(C(=O)N2CCCC2c2cnn(C)c2)nnn1-c1ccccc1 (stereo not given)	-5.12%	13.5%	-11.2%	15.4%	4.55%	-3.14%	9.87%	8.27%	0.99%	13.4%	-7.97%
O=C(c1cccc(S(=O)(=O)NCCCc2ccco2)c1)N1CCOCC1	-4.29%	2.74%	6.53%	-4.06%	1.37%	1.82%	5.86%	-5.12%	7.53%	15%	-2.3%
COCC(=O)NCc1cccc(Br)c1	-0.913%	18.4%	-5.98%	-7.74%	4.89%	1.92%	11.4%	13.3%	4.41%	19.5%	-12.7%
CC(C)c1nccn1C1CCCN(C(=O)c2cnn(C)c2C2CC2)C1 (stereo not given)	-1.82%	13.2%	-2.81%	-2.13%	2.71%	-5.75%	6.34%	-7.13%	13.3%	25.9%	-8.69%
COc1ccc(CCN2CCC(N3CCN(C)C3=O)CC2)cc1	-6.17%	13%	0.0857%	0.317%	-1.87%	-4.98%	8.45%	4.3%	4.85%	12.2%	-7.97%
C[S+]([O-])CCCNC(=O)c1cc(Br)c2c(c1)OCCO2 (stereo not given)	-5.04%	10.7%	-5.08%	28.9%	5.55%	48.4%	2.62%	8.03%	2.73%	13.6%	-7.44%
O=C(NCc1cccnc1)C1=NN(c2ccccc2)C(=O)CN1	-0.966%	18.9%	8.77%	14.9%	0.293%	26.1%	15%	-2.67%	6.45%	18.5%	-8.57%
Cc1ccc(S(=O)(=O)N2C[C@H]3C[C@H](NC(=O)c4ccn(C)n4)[C@H]3C2)cc1	-7.65%	17.6%	-0.91%	4.49%	-0.395%	-3.48%	9.36%	16.8%	2.15%	9.09%	-25.8%
O=C(O)[C@]12CCCN(Cc3ccccc3)C[C@H]1CN(c1ncccn1)C2	-4.2%	5.33%	7.47%	-4.2%	0.386%	-39.2%	9.91%	-24.8%	4.17%	12.5%	-8.27%
